These results are taken from PubChem BioAssay (NCATS).

SMILES strings stand for the structures. Inconclusive results are not listed. Calls of active or inactive are those of the source. The call rests on the fitted dose curve; in most records, active means well fitted inhibition curve with a large enough effect; inconclusive means small, poorly fitted or top-dose-only effect; inactive means flat fitted curve, though single readings scatter.

What all share (assay): qHTS profiling for inhibitors of Plasmodium falciparum proliferation (AID 504749); further: nearly all actives have a fitted effect of over 60% in size
Common to all, as to settings: P. falciparum in erythrocytes, SYBR Green DNA, 72 h; series mostly up to 28.7 µM

The test system of one test is CP266. Summed up: (§1)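 In a 72 h erythrocytic culture (37 C, humidified, 5% CO2) at 2.5% hematocrit and 0.3% starting parasitemia, compounds were tested; SYBR Green I in detergent lysis buffer stained parasite DNA overnight.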
In a further test the test system is CP268. Summed up: as §1
For a further test, the system named is CP269. Summed up:
as §1

A further test has as its system CP286. Summed up: as §1
Another test has as its system CP291. Summed up:
as §1

The test system of another test is CP305. Summed up:
as §1

The next test has as its system CP315. Summed up:
as §1

A further test relates to CP325. Summed up:
as §1

Another test deals with CP329. Summed up: as §1
Another test concerns CP297. Summed up:
as §1
Potency means the concentration at half of the fitted maximal effect.

Turning to `O=P(O)(O)OC[C@H]1O[C@](O)(COP(=O)(O)O)[C@@H](O)[C@@H]1O`, the Potency entry with CP266, in the test on CP268, with CP269, in the test on CP286, in the test with CP291 and in the test on CP305 was “inactive” each time. The Potency result with CP315, with CP325 and with CP329 was “inactive” in each case.
Take `CCCCC/C=C\C/C=C\C/C=C\CCCCC(=O)O`: the Potency entry in the test with CP266, with CP268, in the test on CP269, in the test with CP286, in the test on CP291 and in the test with CP305 was “inactive” in each case. The Potency result in the test on CP315, with CP325 and with CP329 was “inactive” each time.
Consider `CC(C)c1nc(N(C)S(C)(=O)=O)nc(-c2ccc(F)cc2)c1/C=C/C(O)CC(O)CC(=O)O` (stereo not drawn), for which the Potency result with CP266, in the test with CP268, in the test with CP269, with CP286, in the test on CP291 and with CP297 was “inactive” each time. Moreover, the Potency entry with CP305, with CP315, in the test on CP325 and in the test on CP329 was “inactive” in each case.
As for `C=CC[C@@H]1/C=C(\C)C[C@H](C)C[C@H](OC)[C@H]2O[C@@](O)(C(=O)C(=O)N3CCCC[C@H]3C(=O)O[C@H](/C(C)=C/[C@@H]3CC[C@@H](O)[C@H](OC)C3)[C@H](C)[C@@H](O)CC1=O)[C@H](C)C[C@@H]2OC`, the Potency in the test with CP266 was 8.49 µM (active); in the test on CP268, 0.849 µM (active); with CP269 it was 3.79 µM (active); in the test with CP286, 1 µM (active); with CP291, 6.75 µM (active); in the test with CP297 it was 1.9 µM (active). Also, the Potency in the test with CP315 was 6.75 µM (active); in the test on CP325, 4.26 µM (active); in the test on CP329, 4.26 µM (active).
In the case of `O=C1CCC(=O)N1CO`, the Potency result with CP266, in the test with CP268, with CP269, with CP286, with CP291 and with CP305 was “inactive” each time. For the same compound, the Potency entry in the test with CP315, in the test with CP325 and in the test with CP329 was “inactive” in each case.
Consider `CCc1ccc(S(=O)(=O)O)cc1`, for which the Potency result with CP266, in the test with CP268, with CP269, in the test with CP286, in the test on CP291 and in the test with CP305 was “inactive” each time. Further, the Potency result in the test on CP315, with CP325 and in the test with CP329 was “inactive” throughout.
On to `CC(C)CCCC(C)NC(C)C` (stereo not drawn), for which the Potency result in the test with CP266, in the test on CP268, with CP269, in the test on CP286, in the test on CP291 and in the test with CP305 was “inactive” in each case. Further, the Potency result with CP315, in the test on CP325 and in the test on CP329 was “inactive” each time.
As to `CCCCCCCCCCCCCC(=O)OCC(COP(=O)([O-])OCC[N+](C)(C)C)OC(=O)CCCCCCCCCCCCC` (stereo not drawn), the Potency result in the test on CP266, in the test on CP268, with CP269, with CP286, in the test with CP291 and in the test on CP297 was “inactive” throughout. For the same compound, the Potency entry in the test on CP305, with CP315, in the test on CP325 and with CP329 was “inactive” throughout.
For the compound `O=C(OC1C[C@@H]2CC3C[C@H](C1)N2CC3=O)c1c[nH]c2ccccc12` (stereo partly drawn), the Potency entry with CP266, in the test on CP268, in the test with CP269, in the test with CP286, in the test on CP291 and in the test on CP297 was “inactive” each time. Further, the Potency result with CP315, with CP325 and in the test on CP329 was “inactive” each time.
For the compound `Cc1ccccn1`, the Potency entry with CP266, in the test with CP268, in the test with CP269, with CP286, with CP291 and with CP297 was “inactive” in each case. The Potency result in the test on CP305, in the test on CP315, in the test with CP325 and with CP329 was “inactive” in each case.
For `NCC[C@H](O)C(=O)N[C@@H]1C[C@H](N)[C@@H](O[C@H]2O[C@H](CN)[C@@H](O)[C@H](O)[C@H]2O)[C@H](O)[C@H]1O[C@H]1O[C@H](CO)[C@@H](O)[C@H](N)[C@H]1O`, the Potency result in the test with CP266, with CP268, in the test with CP269, in the test on CP286, with CP291 and in the test with CP297 was “inactive” throughout. The Potency entry in the test on CP305, with CP315, with CP325 and in the test on CP329 was “inactive” in each case.
For the compound `CC[C@H]1OC(=O)[C@H](C)[C@@H](O[C@H]2C[C@@](C)(OC)[C@@H](O)[C@H](C)O2)C(C)[C@@H](O[C@@H]2O[C@H](C)C[C@H](N(C)C)[C@@H]2O)[C@](C)(OC)C[C@@H](C)C(=O)[C@H](C)[C@@H](O)[C@]1(C)O` (stereo partly drawn), the Potency result with CP266, in the test with CP268, in the test with CP269, in the test on CP291, with CP305 and in the test with CP315 was “inactive” each time. Also, the Potency in the test on CP286 is 8.91 µM (active).
With `COC(=O)CCC[N+](C)(C)C`, the Potency result with CP266, with CP268, in the test with CP269, in the test on CP286, in the test with CP291 and in the test on CP297 was “inactive” in each case. In addition, the Potency result in the test on CP305, with CP315, with CP325 and in the test with CP329 was “inactive” throughout.
For the compound `COc1cc(C)c(/C=C/C(C)=C/C=C/C(C)=C/C(=O)O)c(C)c1C`, the Potency entry in the test with CP266, in the test on CP268, in the test on CP269, with CP286, in the test with CP291 and in the test with CP305 was “inactive” in each case. Besides, the Potency result in the test with CP315, in the test on CP325 and in the test on CP329 was “inactive” in each case.
Consider `CC1CCC(NC(=O)N(CCCl)N=O)CC1` (stereo not drawn), for which the Potency result with CP266, with CP268, in the test with CP269, in the test on CP286, in the test on CP291 and in the test with CP297 was “inactive” throughout. In addition, the Potency result in the test with CP305, in the test on CP315, in the test on CP325 and with CP329 was “inactive” throughout.
Turning to `O=C1CCC(c2ccccc2)(C2CCN(Cc3ccccc3)CC2)C(=O)N1` (stereo not drawn), the Potency entry with CP266, in the test with CP268, in the test with CP269, with CP286, in the test on CP291 and with CP315 was “inactive” in each case. The Potency result in the test on CP325 and in the test on CP329 was “inactive” throughout.
For the compound `COc1ccc(/C=C/C(=O)OCCC(C)C)cc1`, the Potency entry with CP266, with CP268, in the test on CP269, in the test with CP286, in the test on CP291 and in the test on CP305 was “inactive” throughout. Also, the Potency entry in the test on CP315, in the test on CP325 and in the test with CP329 was “inactive” throughout.
For `CC(C)NCC(O)COc1ccccc1-n1cccc1` (stereo not drawn), the Potency entry with CP266, in the test on CP268, with CP269, in the test on CP286, in the test with CP291 and with CP305 was “inactive” each time. Moreover, the Potency entry with CP315, in the test with CP325 and in the test on CP329 was “inactive” throughout.
In the case of `CCOC(=O)Cc1ccc(-c2ccccc2)cc1`, the Potency entry with CP266, in the test with CP268, in the test on CP269, with CP286, in the test on CP291 and in the test with CP305 was “inactive” in each case. The Potency result in the test with CP315, in the test on CP325 and in the test on CP329 was “inactive” in each case.
For `Oc1cc(O)cc(O)c1`, the Potency entry in the test on CP266, in the test on CP268, in the test on CP269, in the test with CP286, in the test on CP291 and in the test with CP297 was “inactive” in each case. The Potency result in the test with CP305, with CP315, with CP325 and in the test with CP329 was “inactive” each time.
On to `O=C(O)/C=C/C(=O)Nc1ccc(S(=O)(=O)Nc2nccs2)cc1`, for which the Potency entry with CP266, in the test on CP268, in the test on CP269, with CP286, in the test on CP291 and with CP305 was “inactive” throughout. The Potency result in the test with CP315, with CP325 and in the test on CP329 was “inactive” each time.
`Cc1nc(NS(=O)(=O)c2ccc(N)cc2)nc(C)c1Br`: the Potency result in the test with CP266, with CP268, in the test with CP269, in the test with CP286, with CP291 and with CP297 was “inactive” each time. In addition, the Potency entry in the test with CP305, in the test on CP315, in the test with CP325 and in the test on CP329 was “inactive” each time.
As to `OCC1(CO)COC(C(Cl)(Cl)Cl)OC1`, the Potency result with CP266, with CP268, with CP269, with CP286, in the test with CP291 and in the test with CP297 was “inactive” throughout. Also, the Potency result with CP305, with CP315, with CP325 and in the test on CP329 was “inactive” in each case.
